Pf growth 48h: inhibits P. falciparum growth in the first generation, 48 h; Potency, µM (top dose mostly 28.7 µM), for the others: at the top dose activity change, negative = inhibition, actives largely listed as inhibitors; 5.9% of 310,000 active; P. falciparum luciferase growth in erythrocytes, 48 h; also: potency is read from the fitted curve at half-maximal effect
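Cell-based growth assay: transgenic P. falciparum expressing firefly luciferase, cultured in red cells within RPMI 1640 containing 0.5% w/v Albumax, 24 mM bicarbonate and gentamycin. A drop in luciferase activity indicates inhibition.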
HCMV antiviral: blocks human cytomegalovirus replication; HFF cells, HCMV-luciferase reporter, 72 h; stronger effect = lower value; 4.5% of 410,000 active; AID 1259415; activity change, negative = inhibition, % at 57.5 µM; in the data active = activity change below about -60%; inconclusive = no clear call, values can overlap the other calls; inactive = above about -39%
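Two-dose cell screen: HFF monolayers treated with compounds and infected with luciferase-expressing HCMV at 1 PFU/cell, 72 h at 37C, then lysed for luciferase measurement.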
HCV inhibitor: blocks hepatitis C virus; 3.4% of 340,000 active; Potency, µM (highest dose often 41.8 µM), without a hit: at the highest dose activity change, negative = inhibition, usual class: inhibitors; Huh7.5.1 HCVcc-Cre infection, luciferase reporter, 44 h; also: potency is read from the fitted curve at half-maximal effect
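Infectious HCV cell culture screen: compound-treated cells (1,000/well, pre-plated 4 h) are infected with HCVcc-Cre at roughly 0.5 moi and grown 44 h. Infection is quantified by luciferase signal after 15 min substrate incubation at room temperature.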
Pf growth 96h: inhibits malaria parasite growth, 96 h; P. falciparum luciferase reporter growth, 96 h; Potency, µM (highest dose often 28.7 µM), for inactives: at the top dose activity change, negative = inhibition, most hits filed as inhibitors; 6.9% of 320,000 active; AID 504834; also: potency is read from the fitted curve at half-maximal effect
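Cell-based qHTS: luciferase-tagged P. falciparum in erythrocytes (2% hematocrit, 0.05% parasitemia final) incubated with compounds for 96 hours, 37 C, 5% CO2; luciferase detection reagent then added and luminescence measured.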
The depositor's hits bear a star; i = inactive; ? = inconclusive; . = not tested or not shown; + = active, no number. An excerpt weighted towards active compounds, which were near 13% of everything screened. Unless noted, calls follow the shape of the dose curve; as a rule, active = well fitted inhibition curve with a large enough effect; inconclusive = small, poorly fitted or top-dose-only effect, or another doubt; inactive = no such curve, though single readings can be large or run the other way. % is scaled to controls: 0 for no effect and ±100 for the full control effect.

SMILES | Pf growth 48h | HCMV antiviral | HCV inhibitor | Pf growth 96h
O=C(COc1ccc(Cl)cc1Cl)N/N=C/c1ccc[nH]1 | 3% | -40 | 6.3µM* | 10%
COc1ccc(Cn2c(=S)[nH]c3cc(C(=O)NCc4cccnc4)ccc3c2=O)cc1 | 4% | 74 | ? | 19%
Cc1ccc(S(=O)(=O)n2nc(-c3ccc(Cl)cc3)nc2NCc2ccc(F)cc2)cc1 | . | -4 | . | .
O=C(O)c1cccc(N2C(=O)C3CC=CCC3C2=O)c1 (configuration not stated) | 2% | -3 | 9% | i
Cc1cc(C)n(-c2nnc(NCc3ccc(Cl)cc3)nn2)n1 | ? | 51 | -9% | 2.1µM*
CCOC(=O)C1(CC2CCCCO2)CCN(Cc2nc3ccccc3nc2C)CC1 (configuration not stated) | ? | 26 | -2% | 12µM*
CCn1c(=N)n(CC(O)COc2cccc(C)c2)c2ccccc21 (configuration not stated) | ? | 10 | ? | ?
CN(C)c1cc[n+](CC(=O)N2c3ccccc3Sc3ccccc32)cc1 | ? | -84* | -23% | 12%
Cc1ccc(Cn2c(C(=O)O)c(CNCc3ccc(OC(C)C)cc3)c3ccc(C)cc32)cc1 | . | -105* | . | .
Cc1ccc(N(C(=O)CCC(=O)Nc2cc(C)on2)C(C(=O)NC2CCCC2)c2cccs2)cc1 (configuration not stated) | 12µM* | -5 | ? | .
NNC(=O)CN1C(=O)Nc2ccc(Br)cc2C1c1ccccc1 (configuration not stated) | ? | 26 | 24% | 73%
CC(=O)c1c[nH]c2ccc(C)cc2c1=O | 6.6µM* | -6 | 7% | ?
COc1ccc(NC2=C(Cl)C(=O)N(CCc3ccccc3)C2=O)c(OC)c1 | 19% | 6 | -10% | 47%
C=CC(=O)O | -4% | . | . | -20%
CC1=CC(=O)N(c2ccc(C)cc2)C1c1ccc(Cl)cc1 (configuration not stated) | ? | 31 | 5% | ?
CCNc1nc2c(c(=O)n(Cc3ccccc3)c(=O)n2C)n1Cc1ccccc1 | 10µM* | -28 | 2% | 24%
CC(=O)Nc1ccc2c(c1)nc(C)n2Cc1ccccc1 | 5% | -3 | 12% | 0.41µM*
CN(C)S(=O)(=O)c1ccc(C(=O)Nc2nnc(-c3cccs3)o2)cc1 | 13µM* | ? | ? | ?
CC1(C)CC(NC(=O)c2ccccc2)CC(C)(C)N1 | -3% | -9 | 2% | ?
COc1ccc(C(=O)Nc2ccccc2NC(=O)c2ccco2)c(OC)c1 | ? | . | -1% | 38%
COc1cc(/C=C/c2cccc[n+]2C)ccc1OCC(=O)Nc1cccc(Cl)c1 | 0.93µM* | -70* | -5% | -8%
O=C(CCNS(=O)(=O)c1ccccc1F)N1CCN(C(c2ccccc2)c2ccccc2)CC1 | 13µM* | -34 | ? | ?
COc1ccc(NC(=O)C2CCN(c3nc(C)nc4c3CCC4)CC2)cc1 | 4% | -70* | 3.5µM* | -16%
CN(C(=O)c1cccs1)C1(C)CCS(=O)(=O)C1 (configuration not stated) | 22% | 9 | 10% | 10µM*
S=C1NCN(CCc2ccccc2)CN1Cc1ccccc1 | -29% | -62* | -24% | ?
SMILES | Pf growth 48h | HCMV antiviral | HCV inhibitor | Pf growth 96h
COc1cc(C(=O)NCC(c2ccco2)N2CCCC2)ccc1OCc1c(C)noc1C (configuration not stated) | 12µM* | 26 | ? | ?
O=C(CSc1nnnn1-c1ccccc1)NCC1(N2CCCCC2)CCCCC1 | ? | -23 | -6% | ?
Cc1ccc(NC(=O)CN2C(=O)C3(SCC(=O)N3c3ccc(F)c(F)c3)c3ccccc32)c(C)c1 (configuration not stated) | . | -31 | . | .
COc1ccc(C2=NCC(=S)Nc3ccc(Cl)cc32)cc1OC | . | 116 | -5% | .
CCOC(=O)C1CCCN(C(=O)c2ccc(Cn3c(=S)[nH]c4cc(C(=O)OC)ccc4c3=O)cc2)C1 (configuration not stated) | ? | 48 | ? | 12µM*
Cc1nc(C)c(-c2ccc(SCc3ccc(Cl)cc3)nn2)s1 | 12% | -27 | ? | 1%
CCC(=O)N1c2ccccc2C(C)(c2ccccc2)CC1(C)C (configuration not stated) | . | -5 | . | .
CCc1nn(C(C)C(=O)NCCN2CCN(c3cccc(C)c3C)CC2)c(=O)c2cc3occc3n12 (configuration not stated) | 0% | -11 | 1.8µM* | 0%
COC(=O)[C@]1(C)CCC[C@@]2(C)C3CC[C@@]4(C)C[C@]3(CCC21)CC(=O)N4Cc1ccc(OC)cc1 (some centres not stated) | 1.7µM* | 6 | 13µM* | 1.5µM*
COc1cc2c(c(OC)c1OC)-c1ccc(N(C)CC(OC)OC)c(=O)cc1[C@@H](NC(C)=O)CC2 | . | -87* | 22% | -24%
COc1ccc(-c2noc(-c3ccc(NCc4ccc(C)cc4)c([N+](=O)[O-])c3)n2)cc1OC | . | -4 | . | .
O=C(O)CC1(CC(=O)Nc2cccc(C(=O)O)c2)CCCC1 | 56% | -102* | 1% | 10%
O=C(Nc1ccc(Cl)cc1)OCCN1CCOCC1 | . | 37 | -14% | .
COc1cc(C#Cc2c(C=O)n(C)c3ccccc23)cc(OC)c1 | ? | 33 | ? | ?
O=C(NCc1ccccc1)C1=C[C@@H](c2coc3ccccc3c2=O)C[C@@H](OCc2ccc(CO)cc2)O1 | ? | 0 | -12% | 4.1µM*
CCn1c2ccccc2c2cc(CN3CCN(Cc4ccccc4Cl)CC3)ccc21 | . | 43 | . | .
Cc1ccc2c(c1)N(C(=O)N1CCC(C(=O)NCCc3ccc(Cl)cc3)CC1)CC(C)O2 (configuration not stated) | . | 2 | . | .
O=C(CN1CCN(C(C(=O)Nc2ccc(Cl)cc2C(F)(F)F)c2ccccc2)CC1)NC1CC1 (configuration not stated) | 3.3µM* | 2 | -6% | 4.1µM*
OC1CCCN(CC(O)COc2ccc(-c3ccccc3)cc2)C1 (configuration not stated) | 8% | -1 | ? | -26%
Cc1ccc(S(=O)(=O)Nc2ccc(S(=O)(=O)Nc3nccs3)cc2)c([N+](=O)[O-])c1 | 4% | 52 | 14% | 2.9µM*
COc1ccccc1NC(=O)c1ncoc1-c1ccco1 | . | 13 | . | .
Cn1cnc(S(=O)(=O)N2CCC(C(=O)NCc3ccc(F)cc3)CC2)c1 | . | 34 | . | .
Cn1c(CNC(=O)CSc2n[nH]c(-c3ccccc3Cl)n2)nc2ccccc21 | . | 13 | . | .
CNc1oc(-c2ccc(C)cc2)nc1P(=O)(c1ccccc1)c1ccccc1 | 0.12µM* | -11 | ? | 15µM*
COC(=O)C1=C(C)N(Cc2ccccc2)C(=NCc2ccccc2)N[C@H]1c1ccccc1 | ? | -70* | ? | 1.7µM*
COc1ccc(N(Cc2cccs2)C(=O)c2ccccc2C)cc1 | . | 3 | . | .

High-throughput results as filed in PubChem BioAssay.
